Screens deposited in PubChem by Broad Institute.
This is one part of a sample in which hits are shown more often than they occur.
miR122 inh: miR-122 sensor activation. Huh7 psiCHECK-miR122 Renilla luciferase sensor, 48 h. activation, % at 12.5 µM. actives 0.14% (n = 340,000). AID 623901;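 active means mean activation of 30% or more, with every replicate also reaching 30%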;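 further: 0% = median of neutral control wells and 100% = median of positive control wells; higher luciferase signal means stronger suppression of miR-122 activity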
Starred values were filed as active, the others as inactive.

SMILES	miR122 inh
C[C@H](CO)N1C[C@H](C)[C@@H](CN(C)C(=O)Cc2ccncc2)Oc2cc(-c3cncnc3)ccc2S1(=O)=O	1.1
C[C@@H]1CN([C@H](C)CO)S(=O)(=O)c2ccc(-c3cccc(C#N)c3)cc2O[C@@H]1CN(C)Cc1ccccn1	-2.1
CC(C)CC#Cc1cnc2c(c1)C(=O)N([C@H](C)CO)C[C@@H](C)[C@@H](CN(C)C(=O)Cc1ccccc1)O2	0.1
Cc1ccc(-c2ccc3c(c2)O[C@H](CN(C)C(=O)NC(C)C)[C@@H](C)CN([C@@H](C)CO)S3(=O)=O)cc1	3.1
Cc1ccc(S(=O)(=O)NCC[C@@H]2CC[C@@H](NC(=O)c3cnccn3)[C@H](CO)O2)cc1	-101.4
C[C@@H]1CN([C@H](C)CO)C(=O)c2cc(C3=CCCCC3)cnc2O[C@@H]1CN(C)Cc1cccc(F)c1	4.4
Cc1ccc(NS(=O)(=O)c2cc(Br)cnc2N)cc1C	-144.2
C[C@@H]1CN([C@@H](C)CO)S(=O)(=O)c2ccc(C3=CCCCC3)cc2O[C@@H]1CN(C)C(=O)CC1CC1	-3.3
C[C@@H]1CN([C@H](C)CO)C(=O)c2cc(-c3cncnc3)cnc2O[C@@H]1CN(C)Cc1ccc(F)cc1	4.3
COCC(=O)Nc1ccc2c(c1)C(=O)N(C)C[C@@H](OC)[C@@H](C)CN(C(=O)COC)[C@H](C)CO2	-1.2
COc1ccccc1NS(=O)(=O)c1cc(N/C(=N/S(=O)(=O)c2ccccc2)c2ccc(F)cc2)ccc1Cl	-117.1
COc1cccc(C#Cc2cnc3c(c2)C(=O)N([C@H](C)CO)C[C@@H](C)[C@H](CN(C)C(=O)C2CCCCC2)O3)c1	6.8
CCCNC(=O)N(C)C[C@@H]1Oc2ncc(C#C[C@H](C)O)cc2C(=O)N([C@@H](C)CO)C[C@H]1C	7.3
COc1cccc(N2CCN(C(=O)c3oc4ccccc4c3NC(=O)Cc3ccc(OC)c(OC)c3)CC2)c1	-96.4
CN(C)c1ccc2c(c1)[C@@H]1C[C@@H](CC(=O)NCc3ccc(Oc4ccccc4)cc3)O[C@@H](CO)[C@@H]1O2	-95.6
C[C@H]1CN([C@@H](C)CO)C(=O)c2cc(-c3cncnc3)cnc2O[C@@H]1CN(C)CC1CCOCC1	3.1
O=C(C(=O)N(Cc1ccccc1)Cc1ccccc1)c1c(-c2ccccc2)[nH]c2ccccc12	-100.0
C[C@H](CO)N1C[C@H](C)[C@@H](CN(C)Cc2ccccn2)Oc2ncc(C#CCC3CCCC3)cc2C1=O	8.1
CO[C@H]1CN(C)C(=O)c2ccc(NC(=O)Nc3cccc(F)c3)cc2OC[C@H](C)N(C)C[C@H]1C	-11.4
COCC(=O)N(C)C[C@@H]1Oc2cc(Br)ccc2S(=O)(=O)N([C@@H](C)CO)C[C@H]1C	5.5
COC(=O)c1cc(=O)n2c(-c3ccc(OC)cc3)csc2n1	37.6*
C[C@@H]1CN([C@H](C)CO)C(=O)c2cc(C#CCN(C)C)cnc2O[C@@H]1CN(C)C(=O)Cc1ccncc1	-3.1
C[C@H]1CN([C@@H](C)CO)S(=O)(=O)c2ccc(-c3ccncc3)cc2O[C@H]1CN(C)C(=O)C1CC1	3.9
CCCNC(=O)Nc1ccc2c(c1)OC[C@H](C)NC[C@H](C)[C@@H](OC)CN(C)C2=O	-0.1
O=C(Nc1nc(-c2cc3ccccc3o2)cs1)c1ccc(S(=O)(=O)N2CCCC2)cc1	51.7*
SMILES	miR122 inh
C[C@H](CO)N1C[C@H](C)[C@H](CN(C)C(=O)C2CCOCC2)Oc2ncc(/C=C/c3ccccc3)cc2C1=O	2.5
COC(=O)C[C@@H]1CC[C@@H]2[C@@H](COc3ccc(NS(=O)(=O)c4ccccc4F)cc3C(=O)N2C)O1	41.7*
Cc1ccc(-c2cnc(C3CC3)o2)cc1S(=O)(=O)Nc1ccccc1	-334.5
COc1ccc(NC(=O)N(C)C[C@@H]2Oc3ncc(-c4cccc(F)c4)cc3C(=O)N([C@H](C)CO)C[C@@H]2C)cc1	5.2
CO[C@H]1CN(C)C(=O)c2cc(NC(=O)c3ccc(F)cc3)ccc2OC[C@H](C)N(C)C[C@@H]1C	-0.7
CCN(CC)c1ccc(N)cc1S(=O)(=O)Nc1ccc(OC)cc1	-107.5
C[C@@H]1CN([C@H](C)CO)C(=O)c2cc(-c3cccnc3)cnc2O[C@H]1CN(C)C(=O)C1CC1	-2.7
COc1ccccc1-c1ccc2c(c1)O[C@@H](CN(C)S(=O)(=O)c1ccccc1)[C@H](C)CN([C@@H](C)CO)S2(=O)=O	-12.6
C[C@@H]1CN([C@@H](C)CO)S(=O)(=O)c2ccc(-c3ccccc3)cc2O[C@H]1CN(C)S(=O)(=O)c1ccccc1F	5.2
Cc1ccc(NS(=O)(=O)c2cc(OCC(N)=O)c(C)cc2Cl)cc1C	-94.9
COc1ccc(CCNC(=O)COC(=O)Cn2cnc3ccccc3c2=O)cc1	-186.4
C[C@@H]1CN([C@H](C)CO)S(=O)(=O)c2ccc(C#C[C@@H](C)O)cc2O[C@@H]1CN(C)CC1CCOCC1	1.3
C[C@H]1CN([C@@H](C)CO)C(=O)c2cc(-c3cncnc3)cnc2O[C@H]1CN(C)CC1CCOCC1	0.8
CC(=O)C[C@H]1c2cc(C(F)(F)F)ccc2S(=O)(=O)N1C1CCCCC1	-117.8
COc1ccc(S(=O)(=O)N(C)C[C@H]2Oc3ccc(NC(=O)Cc4ccccc4)cc3C(=O)N([C@H](C)CO)C[C@H]2C)cc1	-108.4
COCCNC(=O)C[C@H]1CC[C@@H]2[C@H](COc3ccc(NC(=O)c4cnccn4)cc3C(=O)N2C)O1	45.0*
C[C@H](O)C#Cc1ccc2c(c1)O[C@@H](CN(C)Cc1ccc(-c3ccccc3)cc1)[C@H](C)CN([C@H](C)CO)S2(=O)=O	45.3*
CC(C)c1ccc(S(=O)(=O)Nc2ccc3c(c2)OCO3)cc1	-97.7
N/C(Cc1cccc2ccccc12)=N\OC(=O)c1ccc2c(c1)OCO2	-103.4
C/C=C/c1cnc2c(c1)C(=O)N([C@H](C)CO)C[C@H](C)[C@H](CN(C)S(=O)(=O)c1ccc(C)cc1)O2	6.8
CCCNC(=O)C[C@@H]1CC[C@@H]2[C@H](COc3ccc(NS(=O)(=O)c4ccccc4C)cc3C(=O)N2C)O1	66.7*
CCc1ccc(-c2cc(C)no2)cc1S(=O)(=O)Nc1ccc(C)cn1	-98.4
CCCNC(=O)N1C[C@H](C)[C@H](OC)CN(C)C(=O)c2cc(NS(=O)(=O)CC)ccc2OC[C@@H]1C	-23.7
CC(=O)N1CCc2cc(S(=O)(=O)Nc3cccc(C(F)(F)F)c3)ccc21	-99.7
CN1C(=O)c2cc(NC(=O)Cc3cccs3)ccc2OC[C@@H]2O[C@@H](CC(=O)NCC3CCCCC3)CC[C@@H]21	-195.6
SMILES	miR122 inh
O=C(Cc1cccs1)Nc1ccc(S(=O)(=O)N2CCCCC2)cc1	-131.7
C[C@@H]1CN([C@H](C)CO)C(=O)c2cc(/C=C/c3ccccc3)cnc2O[C@H]1CN(C)C(=O)Cc1ccccn1	5.0
C[C@@H]1CN([C@@H](C)CO)S(=O)(=O)c2ccc(C3=CCCCC3)cc2O[C@@H]1CN(C)C(=O)Cc1ccncc1	47.6*
C/C=C/c1ccc2c(c1)O[C@@H](CN(C)C(=O)Cc1ccccn1)[C@@H](C)CN([C@@H](C)CO)S2(=O)=O	0.2
CSC(=S)NCc1cccnc1	-116.8
COc1ccc(C#Cc2cnc3c(c2)C(=O)N([C@H](C)CO)C[C@H](C)[C@@H](CN(C)CC2CCOCC2)O3)cc1	7.6
CN1C(=O)c2cc(NC(=O)c3cccc(F)c3)ccc2OC[C@H]2O[C@@H](CC(=O)O)CC[C@H]21	53.3*
